This passage reports morphology score and SARS-CoV-2 infection rate results from the supplement of paper PMC13380429.

For the first assay, the system named is Vero E6 infected with SARS-CoV-2. Description: morphology score (similarity to uninfected cells); higher = more like uninfected cells. The conditions noted are these: 24 h.
As to `c1ccc(NCc2ccc(CNc3ccccn3)cc2)nc1` (10 µM), the morphology score was -0.0443. Still for that read-out and setting: as for `CS(=O)(=O)N1CCN(Cc2cc3nc(-c4cccc5[nH]ncc45)nc(N4CCOCC4)c3s2)CC1` (10 µM), the figure is -0.319; as for `N=C(N)NCCCC[C@@H]1NC(=O)CCSSC[C@@H](C(N)=O)NC(=O)[C@@H]2CCCN2C(=O)[C@H](Cc2c[nH]c3ccccc23)NC(=O)[C@H](CC(=O)O)NC(=O)CNC1=O` [eptifibatide] (10 µM), -0.125. On to `Cc1cc(I)ccc1Nc1c(C(=O)NOCC2CC2)cc(F)c(F)c1F` (10 µM), for which the morphology score was found to be 0.0652. The same measure, in the same setting: in the case of `CC[C@H]1OC(=O)[C@H](C)C(=O)[C@H](C)[C@@H](O[C@@H]2O[C@H](C)C[C@H](N(C)C)[C@H]2O)[C@](C)(OC)C[C@@H](C)C(=O)[C@H](C)[C@H]2N(CCCCn3cnc(-c4cccnc4)c3)C(=O)O[C@]12C` [telithromycin] (10 µM) it was 0.0131; in that of `CCOc1cccc(NC(=O)c2ccc(N3CCCC3)c(C(F)(F)F)c2)c1` (10 µM), 0.0793; in that of `CCCc1c(OCC(O)COc2ccc3c(=O)cc(C(=O)O)oc3c2CCC)ccc(C(C)=O)c1O` (centres undefined) (10 µM), 0.197. Same read-out and setting: as for `OCC(O)CN1CCN(c2ccccc2)CC1` (centres undefined) [dropropizine] (10 µM), the figure is 0.106; as for `O=[N+]([O-])c1cc([N+](=O)[O-])c(/C=C/c2ccc(Cl)c(Cl)c2)cc1/C=C/c1ccc(Cl)c(Cl)c1` (10 µM), 0.192. Still for that read-out and setting: in the case of `CC(=O)NCC(=O)N1[C@@H]2CC[C@H]1c1ccc(Nc3ncc(C(F)(F)F)c(NC4CCC4)n3)cc12` (0.833333 µM) it was -0.071.

The molecule `N#Cc1ccc2[nH]c(O)c(-c3ccc(CN4CCOCC4)cn3)c2c1` (10 µM) returned a morphology score of -0.238. On the same count and under the same terms, as for `C=C[C@@H]1C[C@]1(NC(=O)[C@@H]1C[C@@H]2CN1C(=O)[C@H](C(C)(C)C)NC(=O)O[C@@H]1C[C@H]1CCCCCc1nc3ccc(OC)cc3nc1O2)C(=O)NS(=O)(=O)C1CC1` [grazoprevir] (10 µM), the figure is 0.0897; as for `C[N+](C)(C)CCCCCNCC12CC3CC(CC(C3)C1)C2` (10 µM), -0.0308; as for `CC(=O)OCC(=O)[C@@]1(O)CC[C@H]2[C@@H]3CCC4=CC(=O)CC[C@]4(C)[C@H]3C(=O)C[C@@]21C` [cortisone-acetate] (10 µM), -0.0698.

As for `CCc1nc2ccc(Cl)cn2c1C(=O)NCc1ccc(N2CCC(c3ccc(OC(F)(F)F)cc3)CC2)cc1` (10 µM), the morphology score worked out at 0.0715.

For `COc1ccc(/C=C2\CCCN=C2c2cccnc2)c(OC)c1` (10 µM), the morphology score worked out at 0.517. The same measure, in the same setting: as for `NC(=O)Nc1cc(-c2cccc(F)c2)sc1C(=O)N[C@H]1CCCNC1` (0.833333 µM), the figure is 0.11; as for `C[C@H]1CC[C@H](n2c3cnccc3c3cnc(Nc4ccc5c(n4)CCN(C(=O)CO)C5)nc32)CC1` (10 µM), 0.0031; as for `CCOC(=O)[N-]c1c[n+](N2CCOCC2)no1` [molsidomine] (10 µM), 0.0533. For the molecule `CC(C)=CCC[C@](C)(O[C@@H]1O[C@H](CO)[C@@H](O)[C@H](O)[C@H]1O)[C@H]1CC[C@]2(C)[C@@H]1[C@H](O)C[C@@H]1[C@@]3(C)CC[C@H](O[C@@H]4O[C@H](CO)[C@@H](O)[C@H](O)[C@H]4O[C@@H]4O[C@H](CO)[C@@H](O)[C@H](O)[C@H]4O)C(C)(C)[C@@H]3CC[C@]12C` [ginsenoside-RD] (10 µM), the morphology score came to 0.0521. Same read-out and setting: in the case of `CS(=O)(=O)OCCCCOS(C)(=O)=O` [busulfan] (10 µM) it was -0.026; in that of `c1ccc(CN2CCC3(CCc4ccccc43)CC2)cc1` (10 µM), 0.228. The same measure, in the same setting: as for `O=C(O)C(Cl)Cl` [dichloroacetate] (10 µM), the figure is 0.236; as for `CN1CCN(c2cccc(Nc3nc4c(-c5ccc(S(C)(=O)=O)cc5)cccn4n3)c2)CC1` (0.833333 µM), 0.157; as for `CC(C)c1ccc2c(c1)CC[C@H]1[C@](C)(CN)CCC[C@]21C` [lylamine] (0.833333 µM), -0.00872.

For the next assay the test system is unchanged. Description: SARS-CoV-2 infection rate relative to infected DMSO; higher = more infection, active = 60 or less. Particulars: 24 h.
Turning to `Oc1cc(O)c(Cl)cn1` [gimeracil] (10 µM), the SARS-CoV-2 infection rate was 107% (inactive). With `NCCS` [cysteamine] (10 µM), the SARS-CoV-2 infection rate was 112% (inactive). Same read-out and setting: as for `CC(C)N(CCC(=O)c1ccc2ccccc2c1)Cc1ccccc1` (10 µM), the figure is 104% (inactive). Take `NCCNCCNCCN` [trientine] (10 µM): the SARS-CoV-2 infection rate is 106% (inactive). Consider `COC(=O)N1CCN(Cc2cccc(NC(=O)Nc3ccc(C)nc3)c2F)CC1` [omecamtiv-mecarbil] (10 µM), for which the SARS-CoV-2 infection rate is 99% (inactive). Take `NC(=O)C[C@H](N)C(=O)O` [L-asparagine] (10 µM): the SARS-CoV-2 infection rate was 94% (inactive). `CCCN(CCC)C(=O)C(CCC(=O)OCCCN1CCN(CCOC(=O)Cc2c(C)n(C(=O)c3ccc(Cl)cc3)c3ccc(OC)cc23)CC1)NC(=O)c1ccccc1` (centres undefined) [proglumetacin] (10 µM): the SARS-CoV-2 infection rate is 99.5% (inactive). With `CC(=O)N[C@@H](CC(=O)O)C(=O)N[C@@H](CCC(=O)O)C(=O)O` [spaglumic-acid] (10 µM), the SARS-CoV-2 infection rate was 88.5% (inactive). Same read-out and setting: as for `Cc1nc(N)sc1CCN` [amthamine] (10 µM), the figure is 92.5% (inactive); as for `c1ccc(-c2nn3c(c2-c2ccnc4cc(OCCN5CCOCC5)ccc24)CCC3)nc1` (10 µM), 80% (inactive). In the case of `Clc1cc(Cl)c(OCC#CI)cc1Cl` [haloprogin] (10 µM), the SARS-CoV-2 infection rate was 32% (active). Still for that read-out and setting: as for `C[C@@H](N)Cc1c[nH]c2ccc(O)cc12` [alpha-methylserotonin] (10 µM), the figure is 97% (inactive); as for `O=C(c1ccc(OCCN2CCCCC2)cc1)c1c(-c2ccc(O)cc2)sc2cc(O)ccc12` [raloxifene] (0.833333 µM), 101% (inactive). With `CO/N=C(\C(=O)N[C@@H]1C(=O)N2C(C(=O)OCOC(=O)C(C)(C)C)=C(C)CS[C@H]12)c1csc(N)n1` [cefetamet-pivoxil] (10 µM), the SARS-CoV-2 infection rate is 96.5% (inactive). Still for that read-out and setting: in the case of `c1ccc(NCc2ccc(CNc3ccccn3)cc2)nc1` (10 µM) it was 102% (inactive). Still for that read-out and setting: as for `CS(=O)(=O)N1CCN(Cc2cc3nc(-c4cccc5[nH]ncc45)nc(N4CCOCC4)c3s2)CC1` (10 µM), the figure is 89% (inactive); as for `N=C(N)NCCCC[C@@H]1NC(=O)CCSSC[C@@H](C(N)=O)NC(=O)[C@@H]2CCCN2C(=O)[C@H](Cc2c[nH]c3ccccc23)NC(=O)[C@H](CC(=O)O)NC(=O)CNC1=O` [eptifibatide] (10 µM), 118% (inactive).

With `Cc1cc(I)ccc1Nc1c(C(=O)NOCC2CC2)cc(F)c(F)c1F` (10 µM), the SARS-CoV-2 infection rate was 113% (inactive). Regarding `CC[C@H]1OC(=O)[C@H](C)C(=O)[C@H](C)[C@@H](O[C@@H]2O[C@H](C)C[C@H](N(C)C)[C@H]2O)[C@](C)(OC)C[C@@H](C)C(=O)[C@H](C)[C@H]2N(CCCCn3cnc(-c4cccnc4)c3)C(=O)O[C@]12C` [telithromycin] (10 µM), the SARS-CoV-2 infection rate was 118% (inactive). The same measure, in the same setting: in the case of `CCOc1cccc(NC(=O)c2ccc(N3CCCC3)c(C(F)(F)F)c2)c1` (10 µM) it was 102% (inactive); in that of `CCCc1c(OCC(O)COc2ccc3c(=O)cc(C(=O)O)oc3c2CCC)ccc(C(C)=O)c1O` (centres undefined) (10 µM), 99.5% (inactive); in that of `OCC(O)CN1CCN(c2ccccc2)CC1` (centres undefined) [dropropizine] (10 µM), 103% (inactive).

Regarding `O=[N+]([O-])c1cc([N+](=O)[O-])c(/C=C/c2ccc(Cl)c(Cl)c2)cc1/C=C/c1ccc(Cl)c(Cl)c1` (10 µM), the SARS-CoV-2 infection rate is 97.5% (inactive). Same read-out and setting: in the case of `CC(=O)NCC(=O)N1[C@@H]2CC[C@H]1c1ccc(Nc3ncc(C(F)(F)F)c(NC4CCC4)n3)cc12` (0.833333 µM) it was 124% (inactive); in that of `N#Cc1ccc2[nH]c(O)c(-c3ccc(CN4CCOCC4)cn3)c2c1` (10 µM), 100% (inactive); in that of `C=C[C@@H]1C[C@]1(NC(=O)[C@@H]1C[C@@H]2CN1C(=O)[C@H](C(C)(C)C)NC(=O)O[C@@H]1C[C@H]1CCCCCc1nc3ccc(OC)cc3nc1O2)C(=O)NS(=O)(=O)C1CC1` [grazoprevir] (10 µM), 109% (inactive). The same measure, in the same setting: as for `C[N+](C)(C)CCCCCNCC12CC3CC(CC(C3)C1)C2` (10 µM), the figure is 112% (inactive); as for `CC(=O)OCC(=O)[C@@]1(O)CC[C@H]2[C@@H]3CCC4=CC(=O)CC[C@]4(C)[C@H]3C(=O)C[C@@]21C` [cortisone-acetate] (10 µM), 87.5% (inactive). Regarding `CCc1nc2ccc(Cl)cn2c1C(=O)NCc1ccc(N2CCC(c3ccc(OC(F)(F)F)cc3)CC2)cc1` (10 µM), the SARS-CoV-2 infection rate was 96% (inactive).

With `COc1ccc(/C=C2\CCCN=C2c2cccnc2)c(OC)c1` (10 µM), the SARS-CoV-2 infection rate is 87% (inactive). The same measure, in the same setting: in the case of `NC(=O)Nc1cc(-c2cccc(F)c2)sc1C(=O)N[C@H]1CCCNC1` (0.833333 µM) it was 106% (inactive). On the same count and under the same terms, as for `C[C@H]1CC[C@H](n2c3cnccc3c3cnc(Nc4ccc5c(n4)CCN(C(=O)CO)C5)nc32)CC1` (10 µM), the figure is 110% (inactive); as for `CCOC(=O)[N-]c1c[n+](N2CCOCC2)no1` [molsidomine] (10 µM), 102% (inactive). Still for that read-out and setting: in the case of `CC(C)=CCC[C@](C)(O[C@@H]1O[C@H](CO)[C@@H](O)[C@H](O)[C@H]1O)[C@H]1CC[C@]2(C)[C@@H]1[C@H](O)C[C@@H]1[C@@]3(C)CC[C@H](O[C@@H]4O[C@H](CO)[C@@H](O)[C@H](O)[C@H]4O[C@@H]4O[C@H](CO)[C@@H](O)[C@H](O)[C@H]4O)C(C)(C)[C@@H]3CC[C@]12C` [ginsenoside-RD] (10 µM) it was 102% (inactive); in that of `CS(=O)(=O)OCCCCOS(C)(=O)=O` [busulfan] (10 µM), 102% (inactive); in that of `c1ccc(CN2CCC3(CCc4ccccc43)CC2)cc1` (10 µM), 80.5% (inactive). As for `O=C(O)C(Cl)Cl` [dichloroacetate] (10 µM), the SARS-CoV-2 infection rate is 88.5% (inactive). On the same count and under the same terms, in the case of `CN1CCN(c2cccc(Nc3nc4c(-c5ccc(S(C)(=O)=O)cc5)cccn4n3)c2)CC1` (0.833333 µM) it was 106% (inactive); in that of `CC(C)c1ccc2c(c1)CC[C@H]1[C@](C)(CN)CCC[C@]21C` [lylamine] (0.833333 µM), 106% (inactive).
